Measured values: PubChem BioAssay (NCATS)
Results filed as inconclusive are left out. Activity calls are given as the source filed them. Calls come from the whole dose curve; as a rule, active = well fitted inhibition curve with a large enough effect; inconclusive = small, poorly fitted or top-dose-only effect; inactive = flat fitted curve, though single readings scatter.

Each compound was assayed against Aldehyde dehydrogenase, mitochondrial (Homo sapiens) (UniProt P05091) (assay: qHTS for Inhibitors of the Aldehyde Dehydrogenase Family (ALDH2) Primary screen (AID 2061308;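 note: plate controls were vehicle for no effect and reference inhibitor for full effect; nearly all actives have a fitted effect of over 55% in size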)). Details: ALDH2 enzyme inhibition qHTS, 1536-well; series mostly up to 56 µM; activity change, negative = inhibition: at the top concentration.

SMILES | activity change, negative = inhibition
CC/C=C\CC1C(=O)C=CC1(CCCCC1CCC(=O)O1)OC(C)=O (centres undefined) | -12.6% (inactive)
CC(=O)OC1C(O)C(C)=C(CCC(C)CC(=O)O)C2(C)CCCC(C)(C)C12 (centres undefined) | -1.61% (inactive)
COc1cc2c(c(OC)c1O)C(c1ccc(O)cc1)C1C(=O)OC3C(COC(=O)C1=C2)OC(CO)(OC1OC(COC(=O)/C=C/c2ccc(OC4OC(C)C(O)C(O)C4O)cc2)C(O)C(O)C1O)C3O (centres undefined) | -4.25% [at 16.9 µM] (inactive)
COC1OC(O)C2(CCC3(O2)C(C)CC2OC(=O)C4(C)CCCC3(C)C24)C1O (centres undefined) | 5.9% (inactive)
C=C1[C@H](OC(C)=O)[C@H]2[C@@H](OC(C)=O)[C@](C)(OC(C)=O)C[C@]2(OC(C)=O)C(=O)[C@H](C)/C=C/C(C)(C)C(=O)[C@H](OC(=O)C(C)C)[C@H]1OC(C)=O | -6.18% [at 16.9 µM] (inactive)
C=C[C@H]1[C@H](O[C@@H]2O[C@H](CO)[C@@H](O)[C@H](O)[C@H]2O)OC=C(C(=O)OC)[C@H]1C/C=C(/C=O)[C@@H]1C(C(=O)OC)=CO[C@@H](O[C@@H]2O[C@H](CO)[C@@H](O)[C@H](O)[C@H]2O)[C@@H]1C=C | -3.74% [at 16.9 µM] (inactive)
Cc1cc(F)ccc1-c1nc(NCCN=C(N)NC#N)nc2c1ccc(=O)n2-c1c(F)cccc1F | 4.45% (inactive)
CC(=O)O[C@@H]1[C@H](O[C@@H]2O[C@H](CO)[C@@H](O)[C@H](O)[C@H]2O)[C@@H](O[C@@H]2O[C@@H](C)[C@H](O)[C@@H](O[C@@H]3O[C@H](CO)[C@@H](O)[C@H](O)[C@H]3O)[C@H]2O)[C@H](OC(=O)C23CCC4(C)C(=CCC5C6(C)CC(O)C(O[C@@H]7O[C@H](C(=O)O)[C@@H](O)[C@H](O)[C@H]7O)C(C)(C(=O)O)C6CCC54C)C2CC(C)(C)CC3O)O[C@@H]1C (some centres undefined) | -6.27% [at 11.2 µM] (inactive)
CC(/C=C/[C@]1(O)[C@@]2(C)CO[C@@]1(C)C[C@@H](O)C2)=C\C(=O)O[C@@H]1O[C@H](CO)[C@@H](O)[C@H](O)[C@H]1O | 3.29% [at 28 µM] (inactive)
CC(C)c1nc(N(C)S(C)(=O)=O)nc(-c2ccc(F)cc2)c1/C=C/[C@@H](O)C[C@@H](O)CC(=O)O | -0.237% (inactive)
CC1(C)CC[C@]2(C(=O)O)CC[C@]3(C)C(=CCC4[C@@]5(C)C[C@@H](O)[C@H](O)[C@](C)(CO)C5CC[C@]43C)[C@@H]2[C@@H]1O (some centres undefined) | -1.28% [at 28 µM] (inactive)
CC(=O)OC/C(=C/C(=O)O)CC[C@@H]1C(C=O)=CC[C@@H]2C(C)(C)CCC[C@@]12C | -3.24% (inactive)
CC(=O)OC[C@@]12C(=O)C[C@@H](C)[C@]3(C[C@@H](c4ccoc4)OC3=O)[C@H]1CC[C@H](OC(C)=O)[C@]21CO1 | 11.6% [at 28 µM] (inactive)
C=C1C(OC(C)=O)CCC2(C)CC3(OC)OC(=O)C(C)=C3CC12 (centres undefined) | -3.2% (inactive)
CC(=O)O[C@@H]1CC[C@@]2(C)[C@H](CC[C@@H]3[C@@H]2C[C@H](OC(C)=O)[C@]2(C)[C@@H](C(C)=O)CC[C@@H]32)C1 | -1.85% (inactive)
COC(=O)C1=CO[C@@H](O[C@@H]2O[C@H](CO)[C@@H](O)[C@H](O)[C@H]2O)[C@@H]2[C@@H](C(=O)OC)[C@@H](O)C(O)[C@H]12 (some centres undefined) | -1.73% [at 28 µM] (inactive)
CC[C@H](C)/C=C(C)/C=C/C1=CC2=C(Cl)C(=O)[C@](C)(O)[C@H](OC(C)=O)[C@H]2CO1 | -13.2% (inactive)
C=C1CC[C@@H]2[C@@](C)(CO[C@@H]3O[C@H](CO)[C@@H](O)[C@H](O)[C@H]3O)[C@H](O)CC[C@@]2(C)[C@@H]1CC/C(C)=C/CO[C@@H]1O[C@H](CO)[C@@H](O)[C@H](O)[C@H]1O | 6.76% [at 16.9 µM] (inactive)
C[C@@H]1O[C@@H](O[C@H]2[C@H](OC(=O)[C@]34CCC(C)(C)C[C@H]3C3=CCC5[C@@]6(C)CC[C@H](O[C@@H]7O[C@H](CO[C@@H]8OC[C@H](O)[C@H](O)[C@H]8O)[C@@H](O)[C@H](O)[C@H]7O)C(C)(C)C6CC[C@@]5(C)[C@]3(C)C[C@H]4O)OC[C@@H](O)[C@@H]2O)[C@H](O)[C@H](O)[C@H]1O[C@@H]1OC[C@H](O)[C@H](O[C@@H]2OC[C@@H](O)[C@H](O)[C@H]2O)[C@H]1O (some centres undefined) | 2.19% [at 11.2 µM] (inactive)
CC(C)C(NC(=O)c1ccc2ccccc2n1)C(=O)NC(CC(=O)O)C(=O)COc1c(F)cccc1F (centres undefined) | -17.8% (inactive)

SMILES | activity change, negative = inhibition
C=C1CC23CC1(O)CCC2C1=CC2OC(=O)C(C)(C2O)C1C3C(=O)O (centres undefined) | -0.252% (inactive)
CC1=C(C)C(=O)OC(C(C)C2CCC3C4C5OC5C5(O)CC(OC6OC(CO)C(OC7OC(C)C(O)C(O)C7O)C(O)C6O)CC(O)C5(C)C4CCC23C)C1 (centres undefined) | 1.01% [at 16.9 µM] (inactive)
C/C1=C\CC[C@H](C)CCO[C@@H]2O[C@H](CO[C@@H]3OC[C@](O)(COC1=O)[C@H]3O)[C@@H](O)[C@H](O)[C@H]2O | 2.28% [at 28 µM] (inactive)
CCOC(=O)C(CCc1ccccc1)NC(C)C(=O)N1Cc2ccccc2CC1C(=O)O (centres undefined) | -1.09% (inactive)
O=C(CCCN1CCN(c2ccc(F)cc2)CC1)NC1c2ccccc2CSc2ccccc21 (centres undefined) | -0.24% (inactive)
O=C(C[C@@H]1C(C(=O)O)=CO[C@@H](O[C@@H]2O[C@H](CO)[C@@H](O)[C@H](O)[C@H]2O)/C1=C\CO)OCCc1ccc(O)cc1 | 9.46% [at 28 µM] (inactive)
O=C(O)C(O[C@@H]1O[C@H](CO[C@@H]2O[C@H](CO)[C@@H](O)[C@H](O)[C@H]2O)[C@@H](O)[C@H](O)[C@H]1O)c1ccccc1 (some centres undefined) | -6.74% [at 28 µM] (inactive)
CC(=O)O[C@H]1CC(C)(C)CC2[C@@]13[C@H](O)C[C@]1(C)[C@@]2(CCC2[C@@]4(C)CC[C@H](O[C@@H]5OC[C@H](O[C@@H]6O[C@H](CO)[C@@H](O)[C@H](O)[C@H]6O[C@@H]6OC[C@@H](O)[C@H](O)[C@H]6O)[C@H](O)[C@H]5O[C@@H]5O[C@H](CO)[C@@H](O)[C@H](O)[C@H]5O)C(C)(C)C4CC[C@]21C)O[C@@H]3O (some centres undefined) | 5.4% [at 16.9 µM] (inactive)
COc1ccc(/C=C/C(=O)O[C@@H]2[C@@H](OC(C)=O)[C@@H](OC(C)=O)[C@H](O[C@H]3[C@@H]4C=CO[C@@H](O[C@@H]5O[C@H](CO)[C@@H](O)[C@H](O)[C@H]5O)[C@@H]4[C@@]4(CO)O[C@@H]34)O[C@H]2C)cc1O | 30.4% [at 16.9 µM] (inactive)
CCNc1nc(Nc2cc(F)c(C(=O)N3CCOCC3)cc2OC)ncc1C(F)(F)F | 1.09% (inactive)
[N-]=[N+]=N[C@]1(CO)O[C@@H](n2ccc(=O)[nH]c2=O)[C@@H](O)[C@@H]1O | -7.49% (inactive)
C[C@@H]1O[C@@H](O[C@H]2[C@H](O)[C@@H](O[C@@H]3O[C@H](CO)[C@H](O)[C@H](O)[C@H]3O)[C@H](O[C@H]3CC[C@@]4(C)C(CC[C@]5(C)C4CC=C4[C@@H]6CC(C)(C)CC[C@]6(C(=O)O[C@@H]6O[C@H](CO)[C@@H](O)[C@H](O)[C@H]6O)CC[C@]45C)C3(C)C)O[C@@H]2C(=O)O)[C@H](O)[C@H](O)[C@H]1O (some centres undefined) | 4.84% [at 16.9 µM] (inactive)
CCCCc1nc(C)c(CC(=S)N(C)C)c(=O)n1Cc1ccc(-c2ccccc2-c2nn[nH]n2)cc1 | -6.03% (inactive)
CCC(C)C1NC(=O)C(Cc2ccccc2)NC(=O)C(CCCCCC(=O)C(O)CO)NC(=O)C2CCCCN2C1=O (centres undefined) | 8.95% [at 16.9 µM] (inactive)
O=C1N(CC2CCCCN2)CCN1c1ccccc1 (centres undefined) | -22.2% (inactive)
C[C@@H](Cc1cc2c(c(C(N)=O)c1)N(CCCO)CC2)NCCOc1ccccc1OCC(F)(F)F | 2.49% (inactive)
O=C1OCC(c2ccccc2)=C1Cc1ccccc1 | -0.335% (inactive)
Cc1cc(CNC(=O)c2cc(C(=O)NCc3ccc(F)c(C)c3)ncn2)ccc1F | -3.28% (inactive)
CC1(C)CC[C@]2(C(=O)O)CC[C@]3(C)C(=CCC4[C@@]5(C)CC[C@H](O[C@@H]6O[C@H](CO)[C@@H](O)[C@H](O)[C@H]6O[C@@H]6O[C@H](CO)[C@@H](O)[C@H](O)[C@H]6O)[C@@](C)(CO)C5CC[C@]43C)[C@@H]2C1 (some centres undefined) | 20.1% [at 16.9 µM] (inactive)
